Screens from PubChem BioAssay.
The list is not random: actives were taken first. Their share in the collection is about 2.6%.
CRFR2-BP ag: CRF-BP/CRF-R2 complex agonism; HEK293 CRF-R2/CRF-BP, calcium dye fluorescence (FLIPR); percent of saturating CRF peptide response; activation, % at 13.2 µM; 350,000 compounds, 0.46% hits;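 active means activation of at least 50%, plus an integration ratio under a set limit after plate pattern correction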;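 further: plate controls were neutral control wells without compound for no effect and CRF at EC100 for full effect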
Myeloid diff MLP: promotes myeloid progenitor differentiation | ER-HoxA9 myeloid progenitors, lysozyme-GFP differentiation, flow cytometry | calls only at 10 µM | 360,000 compounds, 1% hits | AID 624256;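 active means normalized GFP-positive differentiation at or above the plate's own cutoff, the solvent-only control mean plus 3 SD; inconclusive means no clear call, values can overlap the other calls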;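 further: cells exposed to compound for four days before flow analysis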
IDE cell activ: IDE (human) activation, cell-based; 340,000 compounds, 0.073% hits; AID 493087; HEK cells, FAbeta-B cleavage, fluorescence polarization; 0% vehicle, 100% cell-free pure enzyme wells; P14735; activation, % at 5.96 µM;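 active means activation above the mean of all tested compounds plus 3 SD, set per screening campaign, cut at about 17% in these data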
Target sequence (P14735 whole entry, looked up): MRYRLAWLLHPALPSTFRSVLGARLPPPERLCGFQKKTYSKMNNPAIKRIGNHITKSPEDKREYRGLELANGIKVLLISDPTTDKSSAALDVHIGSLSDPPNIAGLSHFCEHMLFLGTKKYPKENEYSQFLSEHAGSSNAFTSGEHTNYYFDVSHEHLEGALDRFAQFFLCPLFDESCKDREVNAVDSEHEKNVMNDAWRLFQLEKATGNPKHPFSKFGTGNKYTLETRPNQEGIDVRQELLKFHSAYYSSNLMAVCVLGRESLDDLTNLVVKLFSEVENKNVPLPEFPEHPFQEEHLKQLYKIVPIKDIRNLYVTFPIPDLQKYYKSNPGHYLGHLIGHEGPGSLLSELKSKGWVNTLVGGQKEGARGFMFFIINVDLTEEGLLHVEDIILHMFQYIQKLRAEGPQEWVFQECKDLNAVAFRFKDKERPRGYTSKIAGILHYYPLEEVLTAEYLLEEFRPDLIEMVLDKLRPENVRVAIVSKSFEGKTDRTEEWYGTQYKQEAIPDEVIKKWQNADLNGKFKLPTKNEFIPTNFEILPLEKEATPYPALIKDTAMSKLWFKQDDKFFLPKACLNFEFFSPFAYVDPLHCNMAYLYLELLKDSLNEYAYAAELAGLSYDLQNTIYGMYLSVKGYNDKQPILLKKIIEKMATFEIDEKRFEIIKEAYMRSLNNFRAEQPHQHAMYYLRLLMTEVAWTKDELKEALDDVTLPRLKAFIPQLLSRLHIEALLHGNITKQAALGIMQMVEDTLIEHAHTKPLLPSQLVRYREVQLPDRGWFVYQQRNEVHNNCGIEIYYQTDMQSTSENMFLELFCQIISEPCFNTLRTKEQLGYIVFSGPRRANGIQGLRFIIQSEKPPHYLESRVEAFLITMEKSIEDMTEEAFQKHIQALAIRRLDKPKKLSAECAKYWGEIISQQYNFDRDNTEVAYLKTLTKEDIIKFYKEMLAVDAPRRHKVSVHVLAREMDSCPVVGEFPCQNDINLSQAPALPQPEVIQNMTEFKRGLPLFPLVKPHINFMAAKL
IDE inh: cellular human IDE inhibition | HEK cells, FAbetaB cleavage, fluorescence polarization | P14735 | inhibition, % at 5.59 µM | 320,000 compounds, 0.41% hits;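 active means percent inhibition above the average of all tested compounds plus 3 SD, set per screening campaign, cut at about 16% in these data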;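 further: IDE supplied by intact live HEK cells; FP after avidin binding of uncleaved biotin substrate so inhibition keeps polarization high; 0% = DMSO wells and 100% = 60 µM reference IDE inhibitor Ii1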
TPT1 inh: inhibitors of Candida albicans tRNA 2'-phosphotransferase TPT1; recombinant caTPT1, FP RNA substrate dephosphorylation; inhibition, % at 5 µM; 300,000 compounds, 0.81% hits; AID 1962;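 active means inhibition above the mean of all tested compounds plus 3 SD, set per screening campaign, cut at about 24% in these data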;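 further: plate controls were DMSO alone for no effect and ferristatin control at 100 nM for full effect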
CRFR2-BP antag: CRF-BP/CRF-R2 complex antagonism | HEK293 CRF-R2/CRF-BP, CRF-induced calcium fluorescence | inhibition, % at 11.8 µM | 350,000 compounds, 0.59% hits | AID 588475;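 active means inhibition of the ligand-induced calcium signal above about 50% at the single tested concentration, limit read from the data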
* = called active by the depositor; i = inactive; ? = inconclusive; . = no result shown; + = active, no number.

SMILES | CRFR2-BP ag | Myeloid diff MLP | IDE cell activ | IDE inh | TPT1 inh | CRFR2-BP antag
O=C(NCC1CCCO1)c1ccccc1S(=O)(=O)c1ccc([N+](=O)[O-])cc1 (centres undefined) | 0 | + | -2 | 2 | 0 | 7
COc1ccccc1NS(=O)(=O)c1cccc(NC(=O)C2CC2)c1 | 0 | i | 21* | -5 | . | -5
CCN1C(=O)/C(=C/N2CCc3ccccc32)SC1=S | 27 | i | 4 | -3 | 18 | -29
Nc1nn2c(-c3ccccc3)cc(=O)[nH]c2c1N=Nc1ccc(O)cc1 | 97* | i | -5 | 2 | 7 | -105
Cc1cc(=O)oc2c1ccc1oc(/C(=N/O)c3ccccc3)c(C)c12 | -1 | i | -1 | 5 | -2 | 118*
Cc1cc(F)ccc1S(=O)(=O)NCC1CC2CCC1C2 (centres undefined) | 87* | i | -1 | 7 | -5 | -93
COC(=O)C(CC(=O)c1cccc(OC)c1)c1ccc(F)cc1 (centres undefined) | 0 | i | 3 | 1 | -2 | 55*
CC(=O)NCc1ccc(C(=O)O)cc1 | 0 | i | 0 | 1 | 2 | 86*
Cc1ccnc(NC(=O)c2cccc([N+](=O)[O-])c2C)c1 | 1 | i | 3 | 1 | 2 | -5
COc1ccc(OCC(=O)OCC(=O)Nc2ccc3[nH]c(=O)[nH]c3c2)cc1 | -1 | i | 1 | 3 | . | -6
Cc1cccc(NC(=S)NC(=O)Cc2ccccc2)c1C | 71* | i | 6 | . | . | -27
C[C@H](NC(=O)Nc1ccc2c(c1)OCCO2)C(=O)O | -1 | i | 9 | 2 | 1 | 96*
O=C(O)c1ccc(-n2ncc3c2/C(=C/c2cccc([N+](=O)[O-])c2)CC3)cc1 | -6 | i | -5 | 0 | -2 | 73*
O=C(CCCSc1nc2ccccc2[nH]1)NCc1ccccc1 | -1 | i | -1 | -3 | 1 | 9
COc1ccc(N(CC(=O)NN=C2CCCC2)S(=O)(=O)c2ccccc2)cc1Cl | 80* | i | -6 | -2 | 2 | -100
CNC(=S)NNC(=O)c1cc(-c2cccnc2)nc2ccccc12 | 0 | i | 8 | 6 | -2 | 8
COc1ccc(CNC(=O)CSc2nnc3nc(C)cc(C)n23)cc1OC | 1 | + | 6 | 0 | 0 | 3
Cc1cc(N2CCCCC2)nc(NCc2ccccc2)n1 | 0 | i | 4 | -1 | -3 | -8
CCCCCCSc1ccc(-c2nc3cnccn3c2NCCCC)cc1 | 8 | + | 7 | 4 | . | -34
COc1cccc(CCN2C(=O)CCC3=C2CCC3=O)c1 | . | i | . | . | . | .
O=C(NCc1ccc(Cl)cc1)c1csc(-c2cccnc2)n1 | -2 | i | 9 | -2 | -2 | 43
O=C(O)c1ccc(Br)cn1 | 1 | i | 4 | 3 | -2 | 4
C=C(C)C(=O)Nc1cccc(C2=NOC3(C2)C[C@@H](C(N)=O)N(C(=O)c2cc([N+](=O)[O-])cc([N+](=O)[O-])c2C)C3)c1 (some centres undefined) | 0 | i | 4 | 4 | 1 | 2
CCOC(=O)C1=CCN(S(=O)(=O)c2ccc(C)cc2)C1c1cccc(F)c1 (centres undefined) | . | i | . | . | . | .
Cn1c2ccccc2c(=O)c2c(=O)n(-c3ccc(F)cc3)c(C3CCCCC3)nc21 | 1 | i | -6 | . | . | 8
SMILES | CRFR2-BP ag | Myeloid diff MLP | IDE cell activ | IDE inh | TPT1 inh | CRFR2-BP antag
Cc1ccc(Cl)cc1N1CCN(C(=O)c2cn(C)c(=O)c3c2c2ccccc2n3C)CC1 | -1 | + | 6 | -1 | 2 | -35
O=C(C1CCC(=O)N(C2CC2)C1)N1CCC(Oc2cccc(F)c2)CC1 (centres undefined) | 0 | i | 4 | 2 | -2 | 12
CCOC(=O)c1cc(NC(=O)Nc2cc(C)ccn2)c(C)nc1C | -2 | i | 1 | -3 | -2 | 113*
O=C(NCc1ccccc1)c1n[nH]nc1-c1ccccc1O | 2 | + | 3 | 1 | -1 | -3
COc1ccccc1-c1cc(C(=O)NN)[nH]n1 | -1 | i | . | -1 | 1 | 57*
Cc1cc(C(=S)N2CCOCC2)c(C)n1-c1ccc(Cl)cc1 | 1 | i | 4 | 4 | 0 | 10
Cc1ccc(C)c(S(=O)(=O)NCC(=O)Nc2sc3c(c2C(N)=O)CCC(C)C3)c1 (centres undefined) | 2 | i | 7 | 2 | 0 | -7
COc1ccccc1C(=O)NC(CCSC)C(=O)NC1CCCCCC1 (centres undefined) | -1 | i | 5 | 5 | 3 | 101*
c1ccc(CSC2=NCCCN2)cc1 | -1 | i | 3 | -1 | 0 | 19
CCc1ccc(C2=NN(S(C)(=O)=O)C(c3cccs3)C2)cc1 (centres undefined) | 0 | + | -8 | 13 | 8 | -9
O=C(O)c1cc(-c2ccccc2)nc(-c2ccccc2)c1 | -1 | i | 2 | 3 | . | 54*
O=C(c1ccco1)N1CCN(c2ncnc3scc(-c4cccs4)c23)CC1 | 0 | + | -8 | 0 | 3 | -14
CC(C)CCn1c(CN2CCN(c3cccc(Cl)c3)CC2)nc2c1c(=O)n(C)c(=O)n2C | -4 | + | -1 | 6 | -2 | -13
CCN(CC)S(=O)(=O)c1ccc(C)c(NS(=O)(=O)c2cc(/C=C/C(=O)O)cc(OC)c2OC)c1 | 3 | i | 8 | 5 | -3 | -20
CCOc1cc(/C=N/NC(=O)c2cccnc2)ccc1OCC(=O)N1CCOCC1 | 2 | i | 0 | 12 | -2 | -10
COC(=O)c1cccnc1Oc1ccccc1 | -1 | i | 3 | 8 | -4 | -9
O=C(Nc1ccc(C(=O)N2CCOCC2)cc1)Nc1cccc2ccccc12 | 1 | i | -3 | 4 | 4 | -39
Cc1nc(-c2ccncc2)nc(NCCNc2ccc(C(F)(F)F)cn2)c1Cl | 3 | i | 6 | 8 | 1 | 118*
CN(C)S(=O)(=O)c1ccc(Cl)c(NC(=O)COC(=O)/C=C/c2ccco2)c1 | -6 | i | -2 | -1 | 2 | 1
CN(C)c1ccc(N=Cc2nc(-c3ccccc3)oc2O)cc1 | 161* | i | -32 | 10 | -104 | -172
CCN(CC)CCNS(=O)(=O)c1ccc2[nH]cc(C(=O)O)c(=O)c2c1 | -3 | i | 2 | -3 | 0 | 17
O=C(CC(c1ccccc1)c1ccccc1O)NCc1ccccc1Cl (centres undefined) | -11 | i | -5 | 5 | 0 | 67*
